# Measurements as given in PubChem BioAssay (EPA / NIEHS).
# Values joined by “and” are separate entries in the source; they are usually repeats but may differ in a detail not shown here. Identical values can stand only once. Results filed as inconclusive are left out. The source holds several records for some structures; these can differ, active in one and inactive in another. Active and inactive are the calls of the source. How the source made its calls, unless noted: active means hit-call score of the fitted dose curve at least 0.9, where 1 is the maximum; inactive means score below 0.9.
# Columns and labels:
# [1] = read-out: Interleukin-8 (IL8), CXCL8 (gene 3576); experiment: BSK_3C_IL8: BioMAP Diversity Plus: 3C Assay for Interleukin-8 (IL8) Biomarker Activity (AID 2283020); settings: primary human endothelial cells (HUVEC); actives raise or lower the signal
# In short: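 HUVEC, 3C stimulation; 24 h compound exposure; IL-8 read by ELISA; gain or loss of signal fitted relative to DMSO control.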
# [2] = read-out: Monokine induced gamma interferon (MIG), CXCL9 (gene 4283); experiment: BSK_3C_MIG: BioMAP Diversity Plus: 3C Assay for Monokine induced gamma interferon (MIG) Biomarker Activity (AID 2283021); settings: primary human endothelial cells (HUVEC); actives raise or lower the signal;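 on AC50: MIG protein level measured by immunoassay in the treated endothelial cultures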
# In short: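 HUVEC, 3C system; 24 h chemical exposure; MIG by ELISA; bidirectional fit vs DMSO baseline.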
# [3] = target: human Vitamin D Receptor (VDR), VDR (gene 7421) (UniProt P11473); experiment: ATG_VDR_TRANS: Attagene TRANS-FACTORIAL HepG2 Assay for human Vitamin D Receptor (VDR) (AID 2283022; active means hit-call score of the fitted dose curve at least 0.9, where 1 is the maximum)
# In short: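 RT-PCR/capillary electrophoresis read-out of reporter mRNA induction in transiently transfected HepG2; 24 h dosing; chimeric NR-Gal4 (TRANS format); gain-of-signal fit against DMSO baseline.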
# [4] = BSK_3C_SRB: Viability Assessment in the BioMAP Diversity Plus: 3C Assay (AID 2283023); settings: primary human endothelial cells (HUVEC);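 further: fitted both ways against DMSO so a hit may be signal rise or drop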
# In short: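 HUVEC, 24 h post-dose; 10% TCA fix, 0.1% SRB stain, A560 nm. Bidirectional curve fit vs DMSO negative control.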
# [5] = read-out: Matrix Metallopeptidase 1 (MMP1), MMP1 (gene 4312); experiment: BSK_BE3C_MMP1: BioMAP Diversity Plus: BE3C Assay for Matrix Metallopeptidase 1 (MMP1) Biomarker Activity (AID 2283024); settings: primary human bronchial epithelial cells; actives raise or lower the signal
# In short: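 ELISA read-out of MMP1 in human lung bronchial epithelial primary cultures, 24 h post-dose; bidirectional curve fit vs DMSO baseline, gain or loss of signal scored.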
# [6] = BSK_3C_Vis: BioMAP Diversity Plus: 3C Assay for Morphology Visualization (AID 2283025); settings: primary human endothelial cells (HUVEC);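 further: fitted both ways so gain or loss versus DMSO counts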;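 on AC50: light microscopy image of cell morphology used as background control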
# In short: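 HUVEC, 3C system; light microscopy of morphology at 24 h post-dose. Bidirectional fit vs DMSO baseline. Secondary readout, background-control function.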
# [7] = BSK_4H_SRB: Viability Assessment in the BioMAP Diversity Plus: 4H Assay (AID 2283027); settings: primary human endothelial cells (HUVEC);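 further: cells exposed to compound for 24 h before staining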;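 on AC50: curves fitted both ways versus DMSO so AC50 may be loss or gain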
# In short: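 Cytotoxicity read-out in primary human endothelial cells: after 24 h compound exposure, cells were TCA-fixed (10%), stained with 0.1% SRB and absorbance taken at 560 nm. Values fitted in both directions relative to DMSO.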
# [8] = read-out: Thrombomodulin, THBD (gene 7056); experiment: BSK_3C_Thrombomodulin: BioMAP Diversity Plus: 3C Assay for Thrombomodulin Biomarker Activity (AID 2283029); settings: primary human endothelial cells (HUVEC); actives raise or lower the signal
# In short: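 HUVEC, 3C conditions; compound 24 h; thrombomodulin by ELISA; bidirectional curve fit vs DMSO baseline; parallel SRB total-protein staining for cytotoxicity.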
# [9] = read-out: Urokinase-type plasminogen activator receptor (uPAR), PLAUR (gene 5329); experiment: BSK_4H_uPAR: BioMAP Diversity Plus: 4H Assay for Urokinase-type plasminogen activator receptor (uPAR) Biomarker Activity (AID 2283030); settings: primary human endothelial cells (HUVEC); actives raise or lower the signal
# In short: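 HUVEC, 24 h post-dose; uPAR by ELISA; bidirectional fit vs DMSO baseline.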
# [10] = read-out: Vascular endothelial growth factor receptor 2 (Homo sapiens) (UniProt P35968); experiment: BSK_4H_VEGFRII: BioMAP Diversity Plus: 4H Assay for Vascular endothelial growth factor receptor 2 (VEGFR2) Biomarker Activity (AID 2283031); settings: primary human endothelial cells (HUVEC); actives raise or lower the signal;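 on AC50: cell-surface VEGFR2 protein level quantified by ELISA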
# In short: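 HUVEC (human primary), 4H system; 24 h post-dose; VEGFRII by ELISA; bidirectional curve fit vs DMSO baseline; gain or loss of signal scored.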
# [11] = read-out: Human Leukocyte Antigen - DR isotype (HLADR), HLA-DRA (gene 3122); experiment: BSK_BE3C_HLADR: BioMAP Diversity Plus: BE3C Assay for Human Leukocyte Antigen - DR isotype (HLADR) Biomarker Activity (AID 2283032); settings: primary human bronchial epithelial cells; actives raise or lower the signal
# In short: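 Primary human bronchial epithelial cells (BE3C); 24 h chemical exposure; HLA-DR by ELISA; bidirectional curve fit vs DMSO baseline.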
# [12] = read-out: Vascular cell adhesion molecule 1 (VCAM1), VCAM1 (gene 7412); experiment: BSK_4H_VCAM1: BioMAP Diversity Plus: 4H Assay for Vascular cell adhesion molecule 1 (VCAM1) Biomarker Activity (AID 2283033); settings: primary human endothelial cells (HUVEC); actives raise or lower the signal;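 on outcome: cell-surface VCAM-1 protein measured by ELISA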
# In short: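 HUVEC, 24 h post-dose; VCAM-1 by ELISA. Bidirectional curve fit vs DMSO baseline. Parallel SRB total-protein stain (0.1% SRB after 10% TCA fixation, 560 nm) for cytotoxicity.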
# [13] = read-out: Interferon-gamma inducible Protein 10 (IP10), CXCL10 (gene 3627); experiment: BSK_BE3C_IP10: BioMAP Diversity Plus: BE3C Assay for Interferon-gamma inducible Protein 10 (IP10) Biomarker Activity (AID 2283034); settings: primary human bronchial epithelial cells; actives raise or lower the signal
# In short: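 ELISA readout of IP-10 in BE3C system: primary human bronchial epithelial cells, 24 h post-dosing; bidirectional curve fit vs DMSO baseline.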
# [14] = read-out: Monokine induced gamma interferon (MIG), CXCL9 (gene 4283); experiment: BSK_BE3C_MIG: BioMAP Diversity Plus: BE3C Assay for Monokine induced gamma interferon (MIG) Biomarker Activity (AID 2283035); settings: primary human bronchial epithelial cells; actives raise or lower the signal;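 on outcome: MIG protein measured by ELISA in BE3C cultures after 24 h of dosing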
# In short: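 ELISA quantified MIG after 24 h exposure of primary bronchial epithelial cultures, analysed in both directions relative to DMSO. Cytotoxicity tracked in parallel cultures by sulforhodamine B staining.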
# [15] = read-out: Transforming growth factor beta 1 (TGFb1), TGFB1 (gene 7040); experiment: BSK_BE3C_TGFb1: BioMAP Diversity Plus: BE3C Assay for Transforming growth factor beta 1 (TGFb1) Biomarker Activity (AID 2283036;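 on outcome: TGF-b1 protein level measured by ELISA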); settings: primary human bronchial epithelial cells; actives raise or lower the signal
# In short: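 Read-out: ELISA for TGF-b1 in primary human bronchial epithelial cultures, 24 h post-dose. Bidirectional curve fitting vs DMSO control; gain or loss of signal both scored.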
# [16] = read-out: Plasminogen activator inhibitor-1 (PAI1), SERPINE1 (gene 5054); experiment: BSK_BE3C_PAI1: BioMAP Diversity Plus: BE3C Assay for Plasminogen activator inhibitor-1 (PAI1) Biomarker Activity (AID 2283037); settings: primary human bronchial epithelial cells; actives raise or lower the signal
# In short: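 ELISA read-out of PAI-1 from human bronchial epithelial primary cells, 24 h post-dosing; bidirectional curve fit vs DMSO baseline, gain or loss of signal scored.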
# [17] = read-out: urokinase plasminogen activator (uPA), PLAU (gene 5328); experiment: BSK_BE3C_uPA: BioMAP Diversity Plus: BE3C Assay for urokinase plasminogen activator (uPA) Biomarker Activity (AID 2283038); settings: primary human bronchial epithelial cells; actives raise or lower the signal;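 on outcome: uPA protein level quantified by ELISA in cell cultures; uPA read one day after compound addition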
# In short: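 ELISA read-out of uPA in human lung primary bronchial epithelial cultures, 24 h post-dosing. Gain or loss of signal fitted bidirectionally relative to DMSO baseline; cytotoxicity checked in parallel cultures via SRB total protein stain.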
# [18] = read-out: Urokinase-type plasminogen activator receptor (uPAR), PLAUR (gene 5329); experiment: BSK_BE3C_uPAR: BioMAP Diversity Plus: BE3C Assay for Urokinase-type plasminogen activator receptor (uPAR) Biomarker Activity (AID 2283039); settings: primary human bronchial epithelial cells; actives raise or lower the signal;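 on outcome: uPAR protein level measured by ELISA on the cells; cells exposed to compound for one day before measurement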
# In short: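 ELISA readout of uPAR on human lung primary bronchial epithelial cells, 24 h post-dosing. Bidirectional curve fit relative to DMSO vehicle baseline; gain or loss of signal both scored.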
# [19] = BSK_BE3C_SRB: Viability Assessment in the BioMAP Diversity Plus: BE3C Assay (AID 2283028); settings: primary human bronchial epithelial cells
# In short: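 Primary human bronchial epithelium; chemical dosing, 24 h; 10% TCA fix, 0.1% SRB stain, A560; bidirectional fit vs DMSO baseline.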
# [20] = read-out: Pselectin, SELP (gene 6403); experiment: BSK_4H_Pselectin: BioMAP Diversity Plus: 4H Assay for Pselectin Biomarker Activity (AID 2283026); settings: primary human endothelial cells (HUVEC); actives raise or lower the signal
# In short: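 HUVEC, 24 h chemical exposure; P-selectin read by ELISA. Bidirectional curve fit vs DMSO baseline; gain or loss of signal scored.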
# Chain of human Vitamin D Receptor (VDR), VDR (gene 7421) (P11473 whole entry, looked up, the tested form may be a part): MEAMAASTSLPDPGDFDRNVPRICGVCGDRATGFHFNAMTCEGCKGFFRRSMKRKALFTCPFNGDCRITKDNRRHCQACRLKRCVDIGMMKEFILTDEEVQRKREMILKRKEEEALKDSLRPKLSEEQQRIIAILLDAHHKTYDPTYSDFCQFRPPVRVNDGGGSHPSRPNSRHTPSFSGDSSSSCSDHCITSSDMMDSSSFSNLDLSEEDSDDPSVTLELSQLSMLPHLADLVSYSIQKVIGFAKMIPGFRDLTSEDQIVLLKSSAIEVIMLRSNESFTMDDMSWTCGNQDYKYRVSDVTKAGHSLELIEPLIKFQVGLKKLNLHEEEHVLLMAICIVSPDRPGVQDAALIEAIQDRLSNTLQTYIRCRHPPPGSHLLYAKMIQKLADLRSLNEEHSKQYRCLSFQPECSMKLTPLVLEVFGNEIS
smiles,measurement,setting,value
CC1=CC2C3C=CC(C3)C2C1C (stereo not given),outcome,[1],inactive
same,outcome,[2],inactive
same,outcome,[3],inactive
same,outcome,[4],inactive
same,outcome,[5],inactive
same,outcome,[6],inactive
same,outcome,[7],inactive
same,outcome,[8],inactive
same,outcome,[9],inactive
same,outcome,[10],inactive
same,outcome,[11],inactive
same,outcome,[12],inactive
same,outcome,[13],inactive
same,outcome,[14],inactive
same,outcome,[15],inactive
same,outcome,[16],inactive
same,outcome,[17],inactive
same,outcome,[18],inactive
O=C(O)C(F)(F)OC(F)(F)C(F)(F)OC(F)(F)C(F)(F)OC(F)(F)F,outcome,[1],inactive
same,outcome,[2],inactive
same,outcome,[3],inactive
same,outcome,[4],inactive
same,AC50,[5],2.78 µM (active) and 3.97 µM (active) and 11.8 µM (active)
same,outcome,[7],inactive
same,outcome,[19],inactive
same,outcome,[8],inactive
same,outcome,[9],inactive
same,outcome,[10],inactive
same,AC50,[11],9.98 µM (active)
same,outcome,[11],inactive
same,outcome,[12],inactive
same,AC50,[13],7.49 µM (active)
same,outcome,[13],inactive
same,outcome,[14],inactive
same,outcome,[16],inactive
same,outcome,[17],inactive
same,outcome,[18],inactive
O=C1C=CC(=O)N1c1ccc(Cc2ccc(N3C(=O)C=CC3=O)cc2)cc1,AC50,[1],7.33 µM (active)
same,AC50,[2],12 µM (active)
same,outcome,[3],inactive
same,AC50,[4],11.5 µM (active)
same,AC50,[5],4.99 µM (active)
same,AC50,[6],5.63 µM (active)
same,AC50,[20],7.11 µM (active)
same,AC50,[7],12.1 µM (active)
same,AC50,[8],11.3 µM (active)
same,AC50,[9],9.9 µM (active)
same,AC50,[10],10.6 µM (active)
same,AC50,[11],2.8 µM (active)
same,AC50,[12],9.59 µM (active)
same,AC50,[13],2.6 µM (active)
same,AC50,[14],6.3 µM (active)
same,AC50,[15],1.6 µM (active)
same,AC50,[16],3.54 µM (active)
same,AC50,[17],2.62 µM (active)
same,AC50,[18],3.31 µM (active)
O=C(O)C(F)(F)C(F)(F)C(F)(F)C(=O)O,outcome,[1],inactive
same,outcome,[2],inactive
same,outcome,[3],inactive
same,outcome,[4],inactive
same,outcome,[5],inactive
same,outcome,[20],inactive
same,outcome,[7],inactive
same,outcome,[19],inactive
same,outcome,[8],inactive
same,outcome,[9],inactive
same,outcome,[10],inactive
same,outcome,[11],inactive
same,outcome,[12],inactive
same,outcome,[13],inactive
same,outcome,[14],inactive
same,outcome,[16],inactive
same,outcome,[17],inactive
same,outcome,[18],inactive
NCC(F)(F)C(F)(F)C(F)(F)C(F)(F)C(F)(F)C(F)(F)C(F)(F)C(F)(F)F,outcome,[1],inactive
same,outcome,[2],inactive
same,outcome,[3],inactive
same,outcome,[4],inactive
same,outcome,[5],inactive
same,outcome,[20],inactive
same,outcome,[7],inactive
same,outcome,[8],inactive
same,outcome,[9],inactive
same,outcome,[10],inactive
same,outcome,[11],inactive
same,outcome,[12],inactive
same,outcome,[13],inactive
same,outcome,[14],inactive
same,outcome,[16],inactive
same,outcome,[17],inactive
same,outcome,[18],inactive
O=C(Cl)C(F)(F)C(F)(F)C(F)(F)C(F)(F)C(F)(F)C(F)(F)C(F)(F)F,outcome,[1],inactive
same,outcome,[2],inactive
same,outcome,[3],inactive
same,outcome,[4],inactive
same,AC50,[5],6 µM (active) and 24 µM (active)
same,outcome,[5],inactive
same,outcome,[20],inactive
same,outcome,[7],inactive
same,outcome,[8],inactive
same,outcome,[9],inactive
same,outcome,[10],inactive
same,outcome,[11],inactive
same,outcome,[12],inactive
same,AC50,[13],19.8 µM (active)
same,outcome,[13],inactive
same,outcome,[14],inactive
same,outcome,[16],inactive
same,outcome,[17],inactive
same,outcome,[18],inactive
